Compound activity as filed in PubChem.
Cav32 inh – Cav3.2 calcium influx blockers – cell-based, Fluo-4 calcium fluorescence, FDSS, MLSMR library, primary screen; Voltage-dependent T-type calcium channel subunit alpha-1H (Homo sapiens), O95180; Cav3.2-expressing cells; hits give low values; B-score at 10 µM; hit rate 4% among 100,000;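 active means single-dose well whose peak fluorescence ratio is a statistical outlier from its plate by either plate-standardised score or position-corrected B-score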
Target sequence (O95180 whole entry, looked up): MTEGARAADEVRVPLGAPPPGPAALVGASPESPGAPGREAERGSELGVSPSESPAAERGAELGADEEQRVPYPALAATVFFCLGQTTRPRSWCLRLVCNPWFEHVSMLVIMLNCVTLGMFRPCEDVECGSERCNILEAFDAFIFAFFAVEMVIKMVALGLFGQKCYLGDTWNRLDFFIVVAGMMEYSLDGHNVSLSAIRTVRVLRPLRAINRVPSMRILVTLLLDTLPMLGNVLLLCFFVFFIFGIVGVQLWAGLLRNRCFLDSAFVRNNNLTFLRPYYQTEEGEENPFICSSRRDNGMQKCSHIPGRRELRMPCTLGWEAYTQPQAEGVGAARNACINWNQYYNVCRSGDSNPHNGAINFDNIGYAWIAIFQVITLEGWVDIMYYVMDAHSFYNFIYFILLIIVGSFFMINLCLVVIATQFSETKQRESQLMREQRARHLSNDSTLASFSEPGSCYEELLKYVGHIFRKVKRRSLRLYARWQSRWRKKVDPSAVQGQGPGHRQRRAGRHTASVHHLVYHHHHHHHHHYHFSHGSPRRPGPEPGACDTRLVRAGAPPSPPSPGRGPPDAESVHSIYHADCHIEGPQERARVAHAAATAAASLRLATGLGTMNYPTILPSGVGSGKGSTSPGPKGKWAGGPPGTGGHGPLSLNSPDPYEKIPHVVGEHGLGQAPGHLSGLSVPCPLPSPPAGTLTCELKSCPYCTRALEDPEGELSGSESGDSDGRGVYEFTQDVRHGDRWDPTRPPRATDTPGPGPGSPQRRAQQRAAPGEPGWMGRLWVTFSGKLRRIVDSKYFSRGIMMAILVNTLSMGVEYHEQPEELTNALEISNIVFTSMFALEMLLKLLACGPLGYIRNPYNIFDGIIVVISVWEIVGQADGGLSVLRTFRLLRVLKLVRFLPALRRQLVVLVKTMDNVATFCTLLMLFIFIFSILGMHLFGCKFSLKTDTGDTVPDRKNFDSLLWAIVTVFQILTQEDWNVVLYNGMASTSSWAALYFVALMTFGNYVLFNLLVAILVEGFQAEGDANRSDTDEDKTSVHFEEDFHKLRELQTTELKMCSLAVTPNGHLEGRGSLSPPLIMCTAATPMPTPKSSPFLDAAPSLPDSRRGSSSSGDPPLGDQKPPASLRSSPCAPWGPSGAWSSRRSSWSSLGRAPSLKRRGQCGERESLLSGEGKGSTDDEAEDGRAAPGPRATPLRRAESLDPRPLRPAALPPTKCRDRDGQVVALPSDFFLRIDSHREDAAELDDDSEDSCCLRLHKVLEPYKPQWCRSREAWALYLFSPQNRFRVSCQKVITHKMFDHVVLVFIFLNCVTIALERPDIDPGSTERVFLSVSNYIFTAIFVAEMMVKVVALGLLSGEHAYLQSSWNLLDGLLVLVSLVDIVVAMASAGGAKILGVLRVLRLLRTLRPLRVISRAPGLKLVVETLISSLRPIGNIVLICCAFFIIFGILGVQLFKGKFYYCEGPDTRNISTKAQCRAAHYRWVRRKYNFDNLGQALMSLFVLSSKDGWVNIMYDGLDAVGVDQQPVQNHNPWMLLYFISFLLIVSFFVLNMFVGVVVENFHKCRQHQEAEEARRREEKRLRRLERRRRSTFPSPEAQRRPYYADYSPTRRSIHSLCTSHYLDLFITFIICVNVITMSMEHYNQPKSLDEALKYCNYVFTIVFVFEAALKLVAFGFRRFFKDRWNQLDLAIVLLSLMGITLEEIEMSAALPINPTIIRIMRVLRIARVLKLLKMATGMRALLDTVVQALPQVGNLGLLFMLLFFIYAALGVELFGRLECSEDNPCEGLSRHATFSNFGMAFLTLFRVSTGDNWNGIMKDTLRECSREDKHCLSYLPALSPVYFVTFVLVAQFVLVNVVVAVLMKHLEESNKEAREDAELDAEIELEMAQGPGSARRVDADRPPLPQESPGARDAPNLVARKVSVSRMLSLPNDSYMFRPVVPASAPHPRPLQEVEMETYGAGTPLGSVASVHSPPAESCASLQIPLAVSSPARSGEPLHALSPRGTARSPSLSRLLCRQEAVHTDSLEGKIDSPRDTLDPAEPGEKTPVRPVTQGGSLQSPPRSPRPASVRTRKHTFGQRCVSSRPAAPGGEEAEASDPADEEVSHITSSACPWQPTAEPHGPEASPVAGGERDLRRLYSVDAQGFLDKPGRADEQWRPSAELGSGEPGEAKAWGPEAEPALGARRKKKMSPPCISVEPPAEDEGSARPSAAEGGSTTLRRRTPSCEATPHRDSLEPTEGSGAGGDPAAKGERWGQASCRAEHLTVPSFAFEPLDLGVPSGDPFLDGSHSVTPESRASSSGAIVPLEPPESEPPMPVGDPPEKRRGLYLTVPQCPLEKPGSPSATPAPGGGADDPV
CYP2C9 inhib – blockers of cytochrome P450 2C9 activity – biochemical, luminescence, ADME assay, primary screen | CYP2C9 Supersomes, luciferin-H conversion | P11712 | hit rate 20% among 96,000 | inhibition, % at 5 µM | AID 777, 2007;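 active means blocking of liver enzyme CYP2C9 beyond about 50% at 5 µM, limit read from the data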
CYP2C9 act – human CYP2C9 activators, primary screen, biochemical, luminescence; hit rate 1.4% among 96,000; activation factor at 5 µM; Cytochrome P450 2C9 (Homo sapiens), P11712; recombinant CYP2C9, luciferin-H conversion; hits give high values; factor 1 = untreated enzyme, 0 = blocked; AID 1024, 2008;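 active means activation factor of 2 or more for CYP2C9 at a 5 µM dose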;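 further: 0 = sulfaphenazole-blocked wells and 1 = vehicle-only wells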
CYP2C19 activ – human CYP2C19 activators, primary screen, biochemical, luminescence; 96,000 tested, under 10 active; activation factor at 5 µM; AID 1025, 2008; Cytochrome P450 2C19 (Homo sapiens), P33261; recombinant CYP2C19, luciferin-H EGE luminescence; hits give high values; 0 = fully inhibited enzyme, 1 = untreated enzyme;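 active means activation factor of at least 2 at 5 µM in the primary screen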;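 further: 0 = wells with 2.5 mM tranylcypromine and 1 = vehicle-only wells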
Pyk2 oligo antag – antagonists of Pyk2 self-association, primary screen, Q293 cells, FERM NanoBiT luminescence, HTS; Protein-tyrosine kinase 2-beta (Homo sapiens), Q14289; hits give low values; z-score (the deposit names both 25 µM and 10 µM); hit rate 0.83% among 99,000; AID 1347419, 2020;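 active means Z-score of -3 or lower, scaled per plate to the spread of control and sample wells; inactive means z-score above -3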;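 further: negative z-score means lost luminescence so less FERM oligomerization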
CYP2C19 inhib – blockers of cytochrome P450 2C19 activity – biochemical, luminescence, ADME assay, primary screen | P33261 | CYP2C19 Supersomes, luciferin-H EGE luminescence, 30 min | inhibition, % at 5 µM | hit rate 21% among 96,000 | AID 778, 2007;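 active means CYP2C19 inhibition above a set limit at 5 µM in the primary screen, cut at about 50% in these data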;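 further: plate controls were negative control wells for no effect and 2.5 mM tranylcypromine positive control for full effect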
The depositor's hits bear a star; . = no result given. Rows were chosen to be rich in hits. Some 27% of all compounds tested hit in one or more screens of this group.

SMILES	Cav32 inh	CYP2C9 inhib	CYP2C9 act	CYP2C19 activ	Pyk2 oligo antag	CYP2C19 inhib
O=C(Nc1ccccc1C(=O)N1CCCC1)c1cccc(S(=O)(=O)N2CCCCC2)c1	1.3	18	0.8	1	-1.2	-2
Cc1cc2cc(CNC(=O)c3ccc4c(c3)OCO4)ccc2[nH]1	-0.4	12	0.9	0.6	1	42
O=C(c1cccc2c1-c1ccccc1/C2=N/O)N1CCCCC1	-2.3	50	0.5	0.5	-2.4	51*
Cc1cc(C(=O)N2CCN(S(C)(=O)=O)CC2)cs1	0.62	2	1	0.4	0.75	56*
CC(=O)Nc1ccc(S(=O)(=O)Nc2nc3ccc(C)cc3s2)cc1	-0.36	40	0.6	0.7	-0.15	31
CNC(=O)CSc1nnc(-c2ccncc2)n1Cc1ccccc1	0.095	13	0.9	0.8	-0.24	17
O=C(CCN1CCC(c2ccccc2)C1)c1cccs1 (configuration not stated)	0.75	25	0.8	0.2	1.7	78*
CC(=O)Nc1ccc2nc(C3CCCCC3)[nH]c2c1	0.65	4	1	1	-0.08	-1
Cn1cc(C(=O)c2ccc(F)cc2)cc1-c1nc2ccccc2n1C	-1.2	37	0.6	0.8	-0.76	25
CCCCCCOC(=O)Cc1c(C)nc(-c2ccccc2)[nH]c1=O	-1.6	-2	1	0.8	2.2	22
COc1ccc(-c2csc(NC(C)=O)n2)cc1OC	-0.32	65*	0.4	0.3	-0.46	68*
Cc1cc(C(=O)NCc2ccc3c(c2)OCO3)n(-c2ccccc2)n1	-1.6	21	0.8	0.6	.	44
COCCCNC(=O)c1ccc(Cn2c(=O)c3ccccc3n(Cc3ccc(C)cc3)c2=O)cc1	-1.4	54*	0.5	0.5	-0.79	47
COCc1[nH][nH]c(=O)c1C=Nc1ccc(Oc2ccccc2)cc1	0.38	29	0.7	0.3	0.51	66*
CCOC(=O)c1oc2ccc(S(=O)(=O)N3CCOCC3)cc2c1C	0.5	22	0.8	0.7	0.59	26
CCCN1CCN(CCCNC(=O)CCNC(=O)Cn2ccc3ccccc3c2=O)CC1	0.31	-10	1.1	1.2	0.43	-17
O=C(NCC1(c2ccccc2)CCCC1)c1cccc(Br)c1	-7.5*	6	0.9	1	-1.4	1
CNC(=S)NCCc1ccc(OC)c(OC)c1	.	3	1	0.4	.	56*
CCCOc1ccc2c(=O)c(N3C(=O)c4ccccc4C3=O)c(C)oc2c1	-0.051	19	0.8	0.8	-1.1	16
CCOc1ccc(NC(=O)CSCc2cnn(-c3ccccc3)c2-n2cccc2)cc1	-10*	94*	0.1	0	0.03	98*
Cc1ccc2cc3cc(C(=O)N4CCN(Cc5ccccc5)CC4)sc3nc2c1	-0.13	12	0.9	0.6	-0.74	38
Cn1c(SCc2c(Cl)cccc2Cl)nnc1-c1cccs1	0.014	76*	0.2	0	-1.4	98*
COc1ccc(CNC(=O)c2ccc(NS(=O)(=O)c3c(C)noc3C)cc2)cc1	-3.9	58*	0.4	1	-0.17	-3
COC(=O)c1cc2occc2n1CC(=O)N(C)C1CCCCC1	-0.044	-2	1	0.7	0.3	35
C=CCNC(=O)c1onc(CCl)c1C(=O)OC	1.3	0	1	1	.	2
SMILES	Cav32 inh	CYP2C9 inhib	CYP2C9 act	CYP2C19 activ	Pyk2 oligo antag	CYP2C19 inhib
CN(Cc1ccccc1)Cc1nc2c(c(=O)n(C)c(=O)n2C)n1Cc1ccccc1Cl	-2.6	81*	0.2	0.7	-0.03	26
O=C(COC(=O)C1CCN(S(=O)(=O)c2cccs2)CC1)c1cc2ccccc2o1	-1.2	19	0.8	0.9	0.69	9
c1ccc(-c2noc(COc3ccc4c(c3)OCO4)n2)cc1	-2.1	-17	1.2	1.1	-0.68	-11
Cc1ccc(C(=O)Nc2ccccc2OC(F)F)cc1	-0.69	-5	1	0.8	-1.2	17
COc1ccc(C2=NOC(CN3C(=O)c4ccccc4S3(=O)=O)C2)cc1 (configuration not stated)	-0.28	89*	0.1	0.2	-0.25	76*
Cc1cc(C(=O)CSc2nnc(-c3ccccc3)n2C)c(C)n1C	1.1	1	1	0.2	0.72	78*
Cc1ccc(S(=O)(=O)Cc2ccc(C(=O)N3CCN(c4ccc(F)cc4)CC3)o2)cc1	-1.8	74*	0.3	0.6	.	37
O=C(CCS(=O)(=O)c1cc(Br)cc2c1N(C(=O)C1CC1)CC2)NCc1ccco1	0.15	45	0.5	0.5	0.64	48
N#Cc1c(SCC(=O)O)nc(-c2ccccc2)c2c1CCCC2	3.3	29	0.7	1	-0.96	0
Cn1c(CNC(=O)Nc2ccccc2Cl)nnc1SCc1ccccc1	-0.64	32	0.7	0.4	0.14	64*
NC(=O)c1ccsc1NC(=O)COC(=O)c1ccccc1NCc1ccco1	-1.1	90*	0.1	0.3	-1.4	74*
CCOC(=O)C1=C(CSc2nc(C)ccc2C#N)OC(N)=C(C#N)C1c1cccc(OC)c1OC (configuration not stated)	-0.63	97*	0	0	-0.72	97*
C=CCn1c(COc2ccccc2F)nnc1SCC(=O)c1c[nH]c2ccccc12	.	.	.	.	-1	.
COc1cc(NC(=O)CSc2nc(C)cs2)cc(OC)c1	0.22	52*	0.5	0	0.41	96*
CC1(C)CC(=O)C2=C(C1)N(c1ccccc1)C(N)=C(C#N)C2c1ccsc1 (configuration not stated)	2.2	75*	0.2	0.3	0.19	68*
Cc1nc2cccc(C)n2c(=O)c1Cl	1.1	-14	1.1	1	-0.52	1
CCCOC(=O)Nc1nnc(CCC)s1	0.3	10	0.9	1	-0.15	5
CCCOn1c(OCC(C)C)nc2ccccc2c1=O	-5*	11	0.9	0.9	0.35	12
Cc1cc(N2CCN(S(=O)(=O)c3ccccc3)CC2)c2ccccc2n1	-0.03	44	0.6	0.3	-0.8	65*
O=C(c1ccc([N+](=O)[O-])cc1)N(Cc1ccc(Cl)cc1Cl)N1C(=O)CCCC1=O	0.056	20	0.8	0.4	0.33	64*
CCOC(=O)CSc1nc(-c2ccccc2)cc(C(F)(F)F)n1	.	.	.	.	0.14	.
